# Measured values taken from PMC7822874, “Chemoprotective antimalarials identified through quantitative high-throughput screening of Plasmodium blood and liver stage parasites” (Scientific Reports, 2021).
# Read-outs that look alike come from different tables or passages of the source.
# Tested on: P. berghei-ANKA-GFP-LucCON liver stage parasites in HepG2-A16-CD81EGFP cells
# Settings: 48 h
structure (smiles),measurement,setting,value
COC(=O)C1=C(C)NC(C)=C(C(=O)OCCCN2CCC(c3ccccc3)(c3ccccc3)CC2)C1c1cccc([N+](=O)[O-])c1 (stereo not shown) [NCGC00163135],% viability,1 µM,0.1886
same,% viability,3 µM,0.1117
COc1ccc(-c2c[n+](CC(=O)c3cccs3)c3n2CCC3)cc1 [MLS000333575],% viability,1 µM,1.153
same,% viability,3 µM,0.8461
